Bioassay records (PubChem)
The list is not random: actives were taken first. Their share in the collection is about 12%.
Shiga inhibitor – Shiga toxin inhibition. 290,000 compounds, 9.2% hits. inhibition, % at 38.7 µM. Vero cells, Shiga toxin protein synthesis inhibition reporter. AID 2315; in the data active means inhibition mostly above about 28%, no sharp cut-off; inactive means mostly below about 43%; further: 0% is about no effect
Cycloheximide cs – counter-screen hit for Shiga toxin inhibitors, cycloheximide. cell reporter, cycloheximide protein synthesis inhibition counterscreen. max response, %. 300,000 compounds, 12% hits. AID 2314; in the data active means max response mostly above about 13%, no sharp cut-off; inactive means mostly below about 14%; further: read at 38.3 µM for the half of the compounds with a filed dose; 0% is about no effect
SARS PLP yeast – blocks SARS-CoV papain-like protease in a yeast assay; S. cerevisiae expressing SARS-CoV PLpro, growth rescue; Potency, µM (series often up to 32.9 µM), for inactives: at the top dose activity, positive = growth rescue, actives largely listed as activators; 330,000 compounds, 0.19% hits; further: potency means the concentration at half of the fitted maximal effect; 0% is about no effect; nearly all actives have a fitted effect of over 55% in size
NS1 function inh – inhibitors of influenza NS1 protein function | Potency, µM (top dose mostly 46.1 µM), without a hit: at the top dose activity, positive = more growth | 270,000 compounds, 0.4% hits | AID 2326; further: potency means the concentration at half of the fitted maximal effect; actives are rising curves; nearly all actives have a fitted effect of over 50% in size
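Read-out: OD600 growth recovery of NS1-expressing budding yeast. Cells grown overnight at 30C in -URA glucose medium, washed, resuspended and diluted 1:100 in 2% galactose assay medium, pH 6.0. Same strain lacking NS1 served as positive control.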
* marks the source's active call; other numbers are inactive results; ? = inconclusive; · = no result given; + = active, no number. Unless noted, the call rests on the fitted dose curve.

SMILES | Shiga inhibitor | Cycloheximide cs | SARS PLP yeast | NS1 function inh
CCC(=O)c1ccc2c(c1)OCCO2 | 33 | 13* | 0% | 2%
O=C(c1cc2cc(Br)ccc2o1)N1CCCCC1 | 92* | 38* | -5% | -6%
Cn1c(C2CCCCC2)nc2ccccc21 | 47 | 16* | -2% | -4%
O=S(=O)(NCCc1ccc2c(c1)OCCO2)c1cccs1 | 16 | 19* | -3% | -2%
CC1=C(C)CC(C(=O)Nc2nc(C)cs2)C(C(=O)O)C1 (stereo not given) | -15 | -3 | 5% | 15%
COc1ccc(C(=O)c2ccc(Cl)cc2)cc1 | 75 | 26 | 7% | -1%
Cc1cc(C)n(-c2ccc(Cl)c(C(=O)O)c2)n1 | 46 | 44* | 0% | -9%
CC(=O)Oc1ccccc1-c1nc(C)nc(N(C)C(C)=O)n1 | 38* | 12* | -4% | 0%
O=C(CC1=NCCNC(c2ccccc2)C1)c1ccccc1O (stereo not given) | 36* | 32* | 5% | ?
Clc1cccc(-c2nnc(-c3ccccc3)o2)c1 | 59* | 36* | -10% | -37%
Cc1ccsc1/C=N/NC(=O)c1ccc(Cn2cc(Br)cn2)o1 | 37 | 13 | 3% | -1%
Cc1ccc(C)c(NCc2ccccc2CO)c1 | 24 | -1 | -1% | -2%
CC(=O)Nc1ccc(NC(=O)CN(C)S(=O)(=O)c2ccc3ccccc3c2)cc1 | -20 | 1 | -2% | 16%
O=C1CC(c2ccccc2)=Nc2ccc(Br)cc2N1 | 28 | 8 | -1% | -7%
Cc1ccc(NCc2nc3ccccc3n2C)cc1C | · | 46* | -5% | -10%
O=C(COC(=O)c1cccc(S(=O)(=O)N2CCOCC2)c1)c1ccccc1 | 100* | 40* | -1% | -9%
COC(=O)c1ccc(-c2ccc(/C=N/N3C(=O)C4C5C=CC(C6CC56)C4C3=O)o2)cc1 (stereo not given) | 132* | 75* | -10% | -30%
CCCC[C@@H]1CNC(=S)N1CCCC | -6 | -2 | 1% | 2%
CSCC[C@H](NC(=O)OC(C)(C)C)c1nnc(SCc2cccc(F)c2)o1 | 9 | 1 | -14% | -3%
Cc1cc2nc(C3CCCN(C(=S)Nc4ccccc4C)C3)[nH]c2cc1C (stereo not given) | 28 | 33* | -14% | 7%
COc1ccc(C2=NN(C(=O)CSc3nc4ncc(Cl)cc4[nH]3)C(c3ccco3)C2)cc1 (stereo not given) | -9 | 21* | -1% | ·
Cc1cc(NC(=O)c2ccccc2)n(C)n1 | -7 | -1 | 2% | -2%
COc1ccc(/C=C/C2=NC(=C\N(C)C)/C(=O)O2)cc1 | 107* | 43* | -6% | -63%
CCc1cc(C(=O)NCC2CCCO2)sc1C (stereo not given) | 43* | 31* | · | 7%
NC(=O)CNc1n[nH]c(=S)[nH]c1=O | -13 | 1 | 1% | 1%
SMILES | Shiga inhibitor | Cycloheximide cs | SARS PLP yeast | NS1 function inh
O=C(Nc1ccc(Oc2cccnc2)cc1)C1CCN(Cc2cccc(Cl)c2)CC1 | -7 | 9 | 2% | 19%
Cc1ccc(NC(=O)c2cccc3cccnc23)cc1 | 111* | 35* | -9% | -103%
COc1cc(N)n(S(=O)(=O)c2ccc(C)cc2)n1 | 15 | 5 | -1% | 8%
Cc1ccc(/C(O)=C/c2nc3ccccc3oc2=O)cc1 | 68* | 32* | -3% | -54%
CN1c2ccccc2C(=O)NC1c1ccc(Cl)cc1 (stereo not given) | 37 | 12* | -3% | ·
CN(C)c1ccc(N2CC(C)(C)C2=O)cc1 | 44* | 33* | -4% | ·
Oc1[nH]c2ccccc2c1N=Nc1ccccc1 | 104* | 44* | 1% | 1%
CCCCOc1ccc(CSc2n[nH]c(C)n2)cc1 | 93* | 33* | -35% | -1%
N#Cc1ccc(CSc2ccccn2)c(Cl)c1 | 117 | 25* | -7% | -5%
CC(=O)N1CCc2cc(S(=O)(=O)NC(C(=O)NCc3ccccc3)C(C)C)ccc21 (stereo not given) | 1 | -3 | 2% | -1%
Cc1ccc(OCC(=O)N2CCCCCC2)c(C)c1 | 37 | 10* | 0% | 5%
CC1=CCC(/C=N\Nc2nnc3c(n2)[nH]c2ccccc23)CC1 (stereo not given) | 55* | 76* | 7% | 17%
Cc1ccc(NC(=O)N2CCN(Cc3ccc4c(c3)OCO4)CC2)cc1 | -10 | 7 | 14% | 7%
O=C(Nc1cccc(O)c1)c1cccc(NC(=O)c2cccs2)c1 | 57 | 15 | 1% | 6%
COc1ccc(OCC(=O)Nc2cccc(NC(=O)c3ccco3)c2)cc1 | 30 | 15 | -2% | -1%
O=C(O)c1ccc(Nc2nc(-c3cccnc3)cs2)cc1O | 17 | 7 | 7% | 40%
C#CCOCCOCCOCCNc1nc(N2CCN(C(=O)[C@H]([C@@H](C)CC)n3cc([C@@H](N)CC(C)C)nn3)CC2)nc(N2CCN(C(=O)[C@H]([C@@H](C)CC)n3cc([C@@H](N)CC(C)C)nn3)CC2)n1 | 1 | 2 | -1% | -2%
Cc1noc(C)c1NC(=O)N(C)C[C@H]1Oc2c(NC(=O)Nc3ccccc3)cccc2C(=O)N([C@H](C)CO)C[C@@H]1C | · | · | 1% | ·
O=C(N/N=C/c1cc([N+](=O)[O-])ccc1Cl)c1cc(-c2ccccc2)nc2ccccc12 | -11 | 1 | 0% | 1%
Cc1c(NC(=O)c2ccccc2)cccc1[N+](=O)[O-] | + | 17* | 14% | -3%
CN1C(=O)c2ccc(N(C)C)cc2C1=O | 26 | 7 | -8% | -1%
O=C(NCCc1ccccc1)c1ccccc1SCC(=O)N1CCCC1 | 97* | 27* | 3% | 5%
COc1ccc(/C=C(\C#N)C(=O)OCC(=O)NCc2ccco2)cc1 | -22 | -1 | 0% | 3%
CC(=O)Nc1cccc(Cn2cccn2)c1 | 6 | -1 | 1% | 5%
O=C(Nc1cccc(S(=O)(=O)NCc2ccco2)c1)c1cc(-c2ccc(F)cc2)nc2ccccc12 | 70* | 39* | -3% | ?
SMILES | Shiga inhibitor | Cycloheximide cs | SARS PLP yeast | NS1 function inh
CCN=c1scc(-c2ccco2)n1/N=C/c1ccc(OC)c(O)c1 | 139* | 54* | · | -74%
O=C(CSc1nnc2ccc(-c3ccc(F)cc3)nn12)N1CCCC1 | -9 | 8 | 2% | ·
Cc1cc(C)n(-c2cc(C(=O)O)cc(C(=O)O)c2)n1 | -21 | -2 | 0% | 3%
CCCC(=O)Nc1ccc2oc(-c3ccc(OC)c(Br)c3)nc2c1 | 65 | 22* | -2% | -31%
Cc1csc2c(N3CCC(C(=O)O)CC3)ncnc12 | -1 | 6 | 1% | 1%
O=c1c2ccccc2nc(/C=C/c2ccccc2)n1CCCO | 6 | 11 | 0% | -7%
COc1ccc(-c2nc(-c3ccncc3)no2)cc1 | 88* | 53* | 0% | -5%
Cn1nccc1NC(=O)Nc1cccc(Cl)c1Cl | 6 | 7 | 0% | 1%
CCCCC(=O)Nc1cccc(C(=O)Nc2ccccc2C(=O)O)c1 | 25 | 6 | 0% | 1%
CN(C)CCCNc1ncnc2nc[nH]c12 | · | · | · | 3%
O=C(NCc1ccc(Cl)cc1)c1cc(-c2ccco2)on1 | -15 | 10 | -3% | -3%
